From PubChem
Pf growth 48h: Primary qHTS for delayed death inhibitors of the malarial parasite plastid, 48 hour incubation; hit rate 5.9% among 310,000; Potency, µM (titrated, usually from 28.7 µM), without a hit: top-dose activity change, negative = inhibition, usual class: inhibitors; AID 504832, 2011; P. falciparum luciferase growth in erythrocytes, 48 h; also: potency is read from the fitted curve at half-maximal effect; % is scaled to controls: 0 for no effect and ±100 for the full control effect
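A one-generation exposure of luciferase-tagged malaria parasites in RPMI 1640/Albumax erythrocyte culture, 37 C and 5% CO2. Inhibition is inferred from decreased luminescence after adding detection reagent.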
LmPK inhibitor: qHTS Assay for Inhibitors of Leishmania Mexicana Pyruvate Kinase (LmPK); Q27686; purified LmPK, Kinase-Glo ATP luminescence, 1 h; Potency, µM (highest dose often 57.5 µM), inactives show at the top dose activity change, negative = inhibition, most hits filed as inhibitors; hit rate 0.37% among 290,000; AID 1721, 2009; also: potency is read from the fitted curve at half-maximal effect; % is scaled to controls: 0 for no effect and ±100 for the full control effect
Target sequence (Q27686 whole entry, looked up): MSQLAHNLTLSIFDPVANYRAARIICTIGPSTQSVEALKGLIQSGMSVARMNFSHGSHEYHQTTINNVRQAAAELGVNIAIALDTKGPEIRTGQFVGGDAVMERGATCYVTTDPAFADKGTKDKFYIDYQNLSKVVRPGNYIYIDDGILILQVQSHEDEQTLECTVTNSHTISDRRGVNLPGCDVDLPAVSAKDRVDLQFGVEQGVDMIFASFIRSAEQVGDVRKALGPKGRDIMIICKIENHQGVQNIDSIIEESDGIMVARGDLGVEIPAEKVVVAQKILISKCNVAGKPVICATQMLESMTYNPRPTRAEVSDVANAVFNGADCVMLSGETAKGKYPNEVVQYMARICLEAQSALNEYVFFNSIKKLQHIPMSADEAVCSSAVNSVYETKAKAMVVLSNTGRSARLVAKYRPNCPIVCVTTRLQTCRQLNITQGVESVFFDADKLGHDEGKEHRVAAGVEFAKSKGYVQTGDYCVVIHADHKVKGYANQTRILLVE
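Pyruvate kinase activity monitored as ATP production (luciferase luminescence). Conditions: 0.1 nM enzyme, 0.5 mM PEP, 0.1 mM ADP, 1 h, RT; normalized against uninhibited and no-enzyme wells.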
Shiga inhibitor: A qHTS for Small Molecule Inhibitors of Shiga Toxin; Vero cells, Shiga toxin protein synthesis inhibition reporter; AID 2315, 2010; hit rate 9.2% among 290,000; inhibition, % at 38.7 µM; in the data active = inhibition mostly above about 28%, no sharp cut-off; inactive = mostly below about 43%; also: 0% is about no effect
Cycloheximide cs: Cycloheximide Counterscreen for Small Molecule Inhibitors of Shiga Toxin; cell reporter, cycloheximide protein synthesis inhibition counterscreen; max response, %; hit rate 12% among 300,000; AID 2314, 2010; in the data active = max response mostly above about 13%, no sharp cut-off; inactive = mostly below about 14%; also: read at 38.3 µM for the half of the compounds with a filed dose; 0% is about no effect
Pf growth 96h: Primary qHTS for delayed death inhibitors of the malarial parasite plastid, 96 hour incubation | P. falciparum luciferase reporter growth, 96 h | Potency, µM (top dose mostly 28.7 µM), without a hit: at the highest dose activity change, negative = inhibition, hits mostly inhibitors | hit rate 6.9% among 320,000; also: potency is read from the fitted curve at half-maximal effect; % is scaled to controls: 0 for no effect and ±100 for the full control effect
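Plates of compound plus infected erythrocytes (2% hematocrit, 0.05% parasitemia final) incubate 96 hours, 37 C, 5% CO2. Detection reagent added; reduced luminescence from the parasites' luciferase reporter flags inhibition.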
Active calls of the source: *; i = inactive; ? = inconclusive; . = no result shown; + = active, no number; [ ] = remark or other dose. Shown are actives, neighbours in structure and some others; about 22% of the full set was active somewhere. Unless noted, calls follow the shape of the dose curve; as a rule, active = well fitted inhibition curve with a large enough effect; inconclusive = small, poorly fitted or top-dose-only effect, or another doubt; inactive = no such curve, though single readings can be large or run the other way.

SMILES	Pf growth 48h	LmPK inhibitor	Shiga inhibitor	Cycloheximide cs	Pf growth 96h
O=C(Nc1ccc(N2CCOCC2)c(Cl)c1)c1ccc(Br)o1	?	-8%	110*	79*	19%
NC(=NCCc1ccccc1)NS(=O)(=O)c1cccs1	-48%	10%	7	-5	9%
CCCN1CCc2c(sc(NC(=O)CCS(=O)(=O)c3ccccc3)c2C(=O)OC)C1	?	0%	-8	7	13µM*
Cc1ccc(NC2c3ccccc3C(=O)N2CCN2CCOCC2)cc1 (centres undefined)	.	3%	4	4	9%
Fc1ccc(Cn2ccc(-c3cnc(-c4ccccc4)s3)n2)cc1	.	-8%	67	39*	15%
COc1ccc(OC)c(S(=O)(=O)NC(C)c2cnn(-c3ccccn3)c2C)c1 (centres undefined)	7%	-8%	-25	-1	15µM*
Cc1ccc(NC(=O)c2ccc(CSc3ccccn3)cc2)c(O)c1	1.5µM*	6%	27	10	3.7µM*
CCOC(=O)c1sc(=S)n(-c2ccc(Cl)cc2)c1SC	?	-4%	-6	-2	0.93µM*
O=C(COc1ccccc1Cl)N1CCN(c2ccc([N+](=O)[O-])c(N3CCOCC3)c2)CC1	?	3%	-11	7	?
Nc1ncnc(Oc2ccccc2F)c1[N+](=O)[O-]	-5%	0%	-12	1	-15%
O=C(CCl)Nc1c2c(nn1-c1ccccc1)CSC2	4.1µM*	0%	-3	4	2.9µM*
N=c1oc2ccc3ccccc3c2cc1-c1nc(-c2ccccc2)cs1	-6%	-1%	-2	-2	31%
Cc1ccccc1OCCOC(=O)c1cc(S(=O)(=O)N2CCCCC2)ccc1N1CCOCC1	13µM*	.	.	.	?
O=C(c1cc(-c2ccc(F)cc2)on1)N1CCCC1	90%	-13%	66*	50*	.
Cc1cc(C)c(NC(N)=S)c(C)c1	-15%	8%	10	-1	-18%
O=C(NCC(c1ccco1)N1CCCCC1)c1ccc2c(c1)S(=O)(=O)c1ccccc1C2=O (centres undefined)	0%	12%	4	-2	?
O=C(CNC(=S)N(Cc1ccccc1)Cc1ccccc1F)NCCc1ccc(Cl)cc1	12µM*	1%	0	3	?
c1ccc2cc(C3N4CCCN34)ccc2c1 (centres undefined)	41%	17%	24	24*	11%
Cc1ccc(CNC(=O)COC(=O)c2cnc(C)cn2)cc1	-4%	1%	-10	1	9%
O=[N+]([O-])c1ccc2oc(C3CCCCC3)nc2c1	107%	-8%	76*	29*	36%
Cc1ccnc(NC(=O)c2ccc([N+](=O)[O-])o2)c1	3%	-26%	133*	68*	?
COc1ccc(C(=O)/C=C/c2ccsc2)cc1CSCC(=O)O	?	-7%	-11	-2	6.6µM*
Cc1occc1C(=O)N/N=C/C1=C(N2CCOCC2)C(=C\c2ccc(Cl)cc2Cl)/CC1	5%	-4%	+	16*	-17%
NC(=O)c1nsc(C(=O)N(c2ccc3c(c2)OCCO3)C(C(=O)NCC2CCCO2)c2ccc(F)cc2)c1N (centres undefined)	?	8%	64*	28*	-3%
Cc1ccc(NC(=S)NCC23C=CC(O2)C2C(=O)N(c4ccc(C)cc4)C(=O)C23)cc1 (centres undefined)	?	2%	7	56*	?
SMILES	Pf growth 48h	LmPK inhibitor	Shiga inhibitor	Cycloheximide cs	Pf growth 96h
COc1ccc(S(=O)(=O)NCC2CCCN(C(=O)CCSC)C2)cc1 (centres undefined)	-10%	1%	-3	23	-23%
Cc1ccc(C(=O)Nc2cccc(C(=O)N3CCN(C)CC3)c2)cc1	6%	-7%	71*	30*	293%
CCC1CCC(NC(=O)Nc2cccc(OC)c2)CC1 (centres undefined)	53%	4%	64*	52*	-58%
Cc1ccc(NC(=O)CN2CCOCC2)cc1	.	-10%	18	9	42%
Cc1ccc(OCCNC(=O)Cc2ccc(S(=O)(=O)N3CCOCC3)s2)cc1	?	0%	-8	1	-74%
O=C(CCCCCN1C(=O)c2ccccc2C1=O)Oc1ccc2c3c(c(=O)oc2c1)CCC3	13%	0%	13	5	2%
CCCCC(=O)NC(=S)Nc1cccc(NC(=O)CC)c1	22%	2%	-3	-1	37%
Nc1ccc2oc(C3CCCCC3)nc2c1	91%	-3%	97*	55*	?
O=C(NC1CCCCCC1)c1ccc2c(=O)n3c(nc2c1)CCCCC3	.	-12%	46	31*	108%
CSc1ccccc1NC(=O)c1noc2c1CCC2	13µM*	-9%	100*	38*	.
Cc1ccccc1NS(=O)(=O)c1ccc(C(=O)N2CCN(S(=O)(=O)c3ccccc3)CC2)cc1	-2%	.	.	.	?
CC(=O)N1CCN(S(=O)(=O)c2cccc(C(=O)NCCC3=CCCCC3)c2)CC1	12%	.	.	.	8.3µM*
CC(=C/c1ccccc1)/C=N/n1c(C)n[nH]c1=S	10%	3%	47	30*	12µM*
CCC(=O)OCc1cc(=O)oc2ccc3ccccc3c12	5%	-1%	3	-8	25%
O=C(N/N=C/c1ccco1)c1cc(-c2ccc(Cl)cc2)n[nH]1	-15%	-1%	10	-3	-14%
O=C(O)CCCC(=O)Nc1ccc(N=Nc2ccccc2)cc1	36%	2%	23	19	27%
O=C(CCc1ccncc1)NC1CCCc2c1cnn2-c1ccc(F)cc1F (centres undefined)	15%	7%	2	-3	?
CCOC(=O)N1CCN(S(=O)(=O)c2ccc(C(=O)Nc3nnc(CSC)o3)cc2)CC1	23%	0%	-7	-3	-9%
O=C(Nc1nnc(SCC(=O)N2CCCCC2)s1)c1ccccc1F	27%	4%	30	18	4%
O=C(NNC(=S)Nc1ccc(Br)cc1)c1cccnc1	43%	4%	37	18*	43%
C=C(CCC(=O)c1ccccc1)C(=O)c1ccccc1	4%	-1%	4	17*	-15%
COc1ccc(C2c3[nH]c4ccccc4c3CCN2CCCn2cccn2)c(F)c1 (centres undefined)	?	9%	21	-3	-21%
O=C(NCc1ccncc1)/C(=N/O)c1ccccc1	30%	3%	17	-2	10µM*
COc1ccc(NC(=O)CSc2ccccn2)cc1	130%	4%	62*	49*	?
CCN(CC)c1ccc(/C=N/NC(=O)Nc2ccccc2)cc1	66%	4%	71*	35*	1%
Cc1ccc2c(c1)c1c(n2CC(O)CN2CCOCC2)CCCC1 (centres undefined)	-9%	2%	.	-3	?
